Among all 5,500 compounds or so, about 2,000 (36%) were called active. Roughly 18% stayed inconclusive and do not appear here. No stated cut-off is given here; in the data, active means normalized growth mostly below about 0.91 (no sharp cut-off); inconclusive means no clear call, values can overlap the other calls; inactive means mostly above about 0.92. Some of the results follow.
Test: chemical genetic growth profiling, strain panel (AID 1159580);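 further: tested at 20 µM; growth read once vehicle control cultures reached saturation at 30 °C; 1 = growth at the plate median or of vehicle wells; lower values mean less growth of the strain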
Details: S. cerevisiae deletion strains, growth OD
[1] = locus YAL013W, strain DEP1, hits give low values
[2] = locus YGR078C, strain PAC10, hits give low values
[3] = locus YJR075W, strain HOC1, hits give low values
[4] = locus YMR263W, strain SAP30, hits give low values
[5] = locus YNL153C, strain GIM3, hits give low values
[6] = locus YPL055C, strain LGE1, hits give low values
[7] = locus YPL241C, strain CIN2, hits give low values
[8] = locus YAR019C, strain CDC15, hits give low values
[9] = locus YBL105C, strain PKC1, hits give low values
[10] = locus YBR135W, strain CKS1, hits give low values
[11] = locus YBR136W, strain MEC1, hits give low values
[12] = locus YBR160W, strain CDC28, hits give low values
[13] = locus YDL017W, strain CDC7, hits give low values
[14] = locus YDL028C, strain MPS1, hits give low values
[15] = locus YDL101C, strain DUN1, hits give low values
[16] = locus YDL108W, strain KIN28, hits give low values
[17] = locus YDL132W, strain cdc53, hits give low values
[18] = locus YDL214C, strain PRR2, hits give low values
[19] = locus YDR052C, strain DBF4, hits give low values
[20] = locus YDR054C, strain cdc34, hits give low values
[21] = locus YDR226W, strain ADK1, hits give low values
[22] = locus YDR477W, strain SNF1, hits give low values
[23] = locus YER123W, strain YCK3, hits give low values
[24] = locus YER133W, strain GLC7, hits give low values
[25] = locus YFL009W, strain cdc4, hits give low values
[26] = locus YFL029C, strain CAK1, hits give low values
[27] = locus YFR003C, strain YPI1, hits give low values
[28] = locus YFR019W, strain FAB1, hits give low values
[29] = locus YFR028C, strain CDC14, hits give low values
[30] = locus YGR040W, strain KSS1, hits give low values
[31] = locus YGR052W, strain FMP48, hits give low values
[32] = locus YGR092W, strain DBF2, hits give low values
[33] = locus YHR030C, strain SLT2, hits give low values
[34] = locus YHR079C, strain IRE1, hits give low values
[35] = locus YHR082C, strain KSP1, hits give low values
[36] = locus YHR205W, strain SCH9, hits give low values
[37] = locus YIL147C, strain SLN1, hits give low values
[38] = locus YJL095W, strain BCK1, hits give low values
[39] = locus YJL128C, strain PBS2, hits give low values
[40] = locus YJL157C, strain FAR1, hits give low values
[41] = locus YJR016C, strain ILV3, hits give low values
[42] = locus YJR066W, strain TOR1 (second series), hits give low values
[43] = locus YJR066W, strain TOR1, hits give low values
[44] = locus YKL048C, strain ELM1, hits give low values
[45] = locus YKL067W, strain YNK1, hits give low values
[46] = locus YKL101W, strain HSL1, hits give low values
[47] = locus YKL193C, strain SDS22, hits give low values
[48] = locus YKL203C, strain TOR2, hits give low values
[49] = locus YLR113W, strain HOG1, hits give low values
[50] = locus YLR133W, strain CKI1, hits give low values
[51] = locus YLR403W, strain SFP1, hits give low values
[52] = locus YML070W, strain DAK1, hits give low values
[53] = locus YMR001C, strain CDC5, hits give low values
[54] = locus YMR205C, strain PFK2 (second series), hits give low values
[55] = locus YMR277W, strain FCP1, hits give low values
[56] = locus YNL006W, strain LST8, hits give low values
[57] = locus YNL020C, strain ARK1, hits give low values
[58] = locus YNL161W, strain CBK1, hits give low values
[59] = locus YNL183C, strain NPR1, hits give low values
[60] = locus YNL207W, strain RIO2, hits give low values
[61] = locus YNL222W, strain SSU72, hits give low values
[62] = locus YNL307C, strain MCK1 (second series), hits give low values
[63] = locus YOL078W, strain AVO1, hits give low values
[64] = locus YOL136C, strain PFK27, hits give low values
[65] = locus YOR061W, strain CKA2, hits give low values
[66] = locus YOR119C, strain RIO1, hits give low values
[67] = locus YOR231W, strain MKK1, hits give low values
[68] = locus YOR329C, strain SCD5, hits give low values
[69] = locus YPL031C, strain PHO85, hits give low values
[70] = locus YPL153C, strain RAD53, hits give low values
[71] = locus YPL204W, strain HRR25, hits give low values
[72] = locus YPL209C, strain IPL1, hits give low values
[73] = locus YPL256C, strain CLN2, hits give low values
[74] = locus YPR025C, strain CCL1, hits give low values
[75] = locus YPR106W, strain ISR1, hits give low values
[76] = locus YPR111W, strain DBF20, hits give low values
[77] = strain NNK1, hits give low values
[78] = strain TSCII, hits give low values
[79] = locus YBR229C, strain ROT2, hits give low values
[80] = locus YCL061C, strain MRC1, hits give low values
[81] = locus YDL134C, strain PPH21, hits give low values
[82] = locus YDR150W, strain NUM1, hits give low values
[83] = locus YEL061C, strain CIN8, hits give low values
[84] = locus YHR087W, strain rtc3, hits give low values
[85] = locus YJR043C, strain POL32, hits give low values
[86] = locus YKL190W, strain CNB1, hits give low values
[87] = locus YLR039C, strain RIC1, hits give low values
[88] = locus YLR058C, strain SHM2 (second series), hits give low values
[89] = locus YLR085C, strain ARP6, hits give low values
[90] = locus YLR262C, strain YPT6, hits give low values
[91] = locus YML094W, strain GIM5, hits give low values
[92] = locus YMR219W, strain ESC1, hits give low values
[93] = locus YNL128W, strain TEP1, hits give low values
[94] = locus YNL298W, strain CLA4 (second series), hits give low values
[95] = locus YNL322C, strain KRE1, hits give low values
[96] = locus YNR030W, strain Alg12, hits give low values
[97] = locus YPR135W, strain CTF4, hits give low values

Measured: normalized growth

COc1ccccc1N1CCN(CCCCN2C(=O)c3ccccc3C2=O)CC1
inactive: [1] 1 | locus YAL040C, strain CLN3, hits give low values 0.99 | locus YCL061C, strain MRC1 (second series), hits give low values 0.995 | locus YDR363W, strain ESC2, hits give low values 0.963 | locus YER002W, strain NOP16, hits give low values 1.01 | [2] 0.985 | locus YGR229C, strain SMI1, hits give low values 1.02 | [3] 0.993 | [4] 1 | [5] 0.99 | locus YNL175C, strain NOP13, hits give low values 0.979 | locus YNL197C, strain WHI3, hits give low values 0.981 | locus YNL224C, strain SQS1, hits give low values 1 | locus YOR083W, strain WHI5 (second series), hits give low values 0.985 | [6] 0.971 | [7] 1

N#Cc1nccnc1N1CCN(C(=O)Nc2cc(Cl)cc(Cl)c2)CC1
active: [33] 0.714
inactive: [8] 0.963 | [9] 0.972 | [10] 0.947 | [11] 0.972 | [12] 0.965 | [13] 0.969 | [14] 0.965 | [15] 0.975 | [16] 0.968 | [17] 0.967 | [18] 0.955 | [19] 0.969 | [20] 0.952 | [21] 0.965 | [22] 0.923 | [23] 0.946 | [24] 0.967 | [25] 0.951 | [26] 0.958 | [27] 0.972 | [28] 0.947 | [29] 0.966 | [30] 0.946 | [31] 1.05 | [32] 0.896 | [34] 0.739 | [35] 0.964 | [36] 0.946 | [37] 0.966 | [38] 0.824 | [39] 0.954 | [40] 0.925 | [41] 0.952 | [42] 0.934 | [43] 0.891 | [44] 0.959 | [45] 0.959 | [46] 0.938 | [47] 0.961 | [48] 0.985 | [49] 0.892 | [50] 0.942 | [51] 0.949 | [52] 0.94 | [53] 0.968 | [54] 0.947 | [55] 0.97 | [56] 0.961 | [57] 0.934 | [58] 0.961 | [59] 0.952 | [60] 0.971 | [61] 0.967 | [62] 0.941 | [63] 0.961 | [64] 0.924 | [65] 0.931 | [66] 1.02 | [67] 0.883 | [68] 0.971 | [69] 0.9 | [70] 0.906 | [71] 0.915 | [72] 0.974 | [73] 0.922 | [74] 0.959 | [75] 0.986 | [76] 0.958 | [77] 0.973 | [78] 0.953

O=C(NC1CCCCC1)N1CCN(c2ncccc2C(F)(F)F)CC1
inactive: [1] 1.01 | [79] 0.994 | [80] 0.984 | [15] 0.998 | [81] 0.982 | [82] 0.978 | [83] 0.998 | [2] 1 | [33] 0.994 | [84] 1.01 | [85] 0.979 | [3] 0.99 | [86] 0.989 | [87] 1.01 | [88] 0.987 | [89] 0.996 | [90] 0.993 | [91] 1.01 | [92] 0.991 | [4] 0.988 | locus YMR307W, strain GAS1, hits give low values 0.851 | [93] 0.986 | [5] 0.988 | [94] 0.986 | [95] 1 | [96] 1 | locus YOL006C, strain TOP1, hits give low values 0.966 | [6] 1.01 | [7] 0.985 | [97] 1.01

COc1cc(NC(=S)N2CCN(c3ccccc3OC)CC2)c(OC)cc1Cl
inactive: [1] 1.01 | [79] 0.992 | [80] 0.984 | [15] 1 | [81] 1.01 | [82] 0.92 | [83] 1 | [2] 1.01 | [33] 0.95 | [84] 1.01 | locus YJL187C, strain SWE1, hits give low values 0.997 | [85] 0.984 | [3] 0.999 | [86] 1.02 | [87] 0.949 | [88] 1.01 | [89] 1.14 | [90] 0.962 | [91] 0.995 | [92] 1 | [4] 0.924 | [93] 1.02 | [5] 0.98 | [94] 1 | [95] 0.997 | [96] 1.01 | [6] 0.9 | [7] 0.895 | [97] 0.966

COc1ccccc1N1CCN(C(=O)C(C)c2ccc(CC(C)C)cc2)CC1 (configuration not stated)
inactive: [8] 0.978 | [9] 0.983 | [10] 0.978 | [11] 0.984 | [12] 0.975 | [13] 0.981 | [14] 0.97 | [15] 0.974 | [16] 0.968 | [17] 0.988 | [18] 0.932 | [19] 0.99 | [20] 0.975 | [21] 0.966 | [22] 0.921 | [23] 0.923 | [24] 0.954 | [25] 0.967 | [26] 0.977 | [27] 0.983 | [28] 0.947 | [29] 0.986 | [30] 0.936 | [31] 0.944 | [32] 0.938 | [34] 0.93 | [35] 0.939 | [36] 0.861 | [37] 0.981 | [38] 0.91 | [39] 0.977 | [40] 0.968 | [41] 0.983 | [42] 0.946 | [43] 0.873 | [44] 0.978 | [45] 0.933 | [46] 0.926 | [47] 0.976 | [48] 1.01 | [50] 0.943 | [51] 0.95 | [52] 0.933 | [53] 0.972 | [54] 0.945 | [55] 0.966 | [56] 0.964 | [57] 0.942 | [58] 0.981 | [59] 0.963 | [60] 0.983 | [61] 0.969 | [62] 0.924 | [63] 0.977 | [64] 0.909 | [65] 0.937 | [66] 0.951 | [67] 0.904 | [68] 0.98 | [69] 0.93 | [70] 0.919 | [71] 0.915 | [72] 0.981 | [73] 0.877 | [74] 0.983 | [75] 0.961 | [76] 0.95 | [77] 0.965 | [78] 0.965
active: [33] 0.802 | [49] 0.829

From PubChem BioAssay AID1159580 (chemical genetic matrix, 2015)
